The values below come from PubChem BioAssay AID1671190 (National Center for Advancing Translational Sciences (NCATS), 2021).

Out of some 580,000 compounds screened, about 6,100 (1.1%) were called active. Where a call stands in place of a potency, no number is given. Inconclusive results (about 15%) are left out. Only a selection was taken, and actives are over-represented in it overall. Values without a mark were called inactive. Calls come from the whole dose curve; as a rule, active = well fitted inhibition curve with a large enough effect; inconclusive = small, poorly fitted or top-dose-only effect, or another doubt; inactive = no such curve, though single readings can be large or run the other way.
Potency is the fitted concentration of half-maximal effect.

Chain of Polyunsaturated fatty acid lipoxygenase ALOX12 (Homo sapiens) (P18054 whole entry, looked up): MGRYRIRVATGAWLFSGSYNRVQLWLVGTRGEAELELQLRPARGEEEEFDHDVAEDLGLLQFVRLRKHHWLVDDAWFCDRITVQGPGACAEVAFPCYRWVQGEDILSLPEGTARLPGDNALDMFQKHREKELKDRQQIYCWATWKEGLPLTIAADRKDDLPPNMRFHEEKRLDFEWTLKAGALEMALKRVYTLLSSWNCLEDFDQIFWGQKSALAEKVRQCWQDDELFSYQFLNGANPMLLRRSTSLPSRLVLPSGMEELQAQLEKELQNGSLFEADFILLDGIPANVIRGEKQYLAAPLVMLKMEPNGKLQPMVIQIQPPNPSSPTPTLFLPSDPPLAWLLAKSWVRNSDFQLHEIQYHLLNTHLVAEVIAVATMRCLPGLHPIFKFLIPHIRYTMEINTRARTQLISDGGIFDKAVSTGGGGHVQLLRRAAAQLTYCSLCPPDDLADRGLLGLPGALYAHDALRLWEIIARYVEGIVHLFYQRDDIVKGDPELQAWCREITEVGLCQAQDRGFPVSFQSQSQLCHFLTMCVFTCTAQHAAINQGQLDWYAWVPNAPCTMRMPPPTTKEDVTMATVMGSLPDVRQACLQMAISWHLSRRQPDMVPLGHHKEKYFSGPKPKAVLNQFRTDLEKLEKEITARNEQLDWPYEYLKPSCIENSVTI

The target of this assay is Polyunsaturated fatty acid lipoxygenase ALOX12 (Homo sapiens) (UniProt P18054). The experiment in a line: Primary qHTS assay for inhibitors of human arachidonate 12S-lipoxygenase (ALOX12): Round 2. Conditions: purified 12hLO, xylenol orange hydroperoxide absorbance; series mostly up to 108 µM. From the text:
Assay Provider: Theodore R. Holman Ph.D. University of California, Santa Cruz, California Human lipoxygenase 12hLO is a member of the closely related lipoxygenase family of enzymes which catalyze the site-specific oxidation of arachidonic acid to various hormone precursor molecules and as such is a candidate for drug development in a variety of disease areas, such as cancer and inflammation. Inhibition of 12hLO activity was screened by utilizing arachidonic acid as a substrate. The extent of hydroperoxide product formation was measured by a secondary chromogenic reaction in which xylenol orange (XO, Sigma-Aldrich, cat. number 39,818-7) reacts with the ferric ions produced from the reaction between the hydroperoxide and ferrous ions. The Fe (III)-XO complex is characterized with red-shifted absorbance at 560 nm. A purified preparation of human 12hLO was supplied by Dr. Holman laboratory, University of California, Santa Cruz.
PROTOCOL TABLE SEQUENCE No. (e.g., 1, 2, 3, etc.); […] (e.g., Cells, Incubation, Reagent, etc.); VALUE; DESCRIPTION 1; Enzyme; 3 uL; 150 nM 12hLO enzyme solution dispensed in 1536-well Greiner black, clear bottom plates. 2; Compound; 23 nL; compounds and controls were added. 3; Incubate; 15 min; room temperature. 4; Substrate; 1 uL; 40 uM arachidonic acid (final concentration). 5; Incubate; 30 min; room temperature. 6; Reagent; 4 uL; Fe-XO solution was added to each well. 7; Incubation; 30 min; room temperature 8; Detector; absorbance; Read 1 at 405 nm absorbance using ViewLux (Perkin-Elmer) CCD imager. 9; Detector; absorbance; Read 2 at 573 nm absorbance using ViewLux (Perkin-Elmer) CCD imager. NOTES (numbers refer to sequence above) 1; 150 nM 12hLO (final concentration) in buffer solution (25 mM Hepes, 0.01% Triton X-100, pH 7.0) was dispensed in columns 1, 2, 5-48. Column 1 is neutral (100% activity). Buffer only was dispensed in columns 3 and 4 as no enzyme negative controls. The plates were covered with metal lids with gas-exchange holes. 2; Compounds were pin transferred via a Kalypsys Pin Tool (Wako USA) in column 5-48. Control compound was transferred in column 2, titration of nordihydroguaiaretic acid (NDGA, Sigma-Aldrich, N5023) with top concentration of 20 mM in DMSO then 1:3 dilution in duplicate. Dilution factor of 23 nL into 4 uL final assay volume. 3; Covered assay plates were incubated for 15 min at room temperature. 4; Substrate was added to start the reaction; 40 uM arachidonic acid (Sigma-Aldrich, St. Louis, MO) was dispensed throughout the plate. 6; Chromogenic detection reagent solution (divalent iron/xylenol orange, Fe-XO) was added to each well: 200 uM xylenol orange, 300 uM ferrous ammonium sulfate prepared freshly in 50 mM sulfuric acid. 8, 9; Two absorbance readouts were obtained at 405 nm and at 573 nm using a ViewLux high-throughput CCD plate imager (Perkin-Elmer). The 573 to 405 (Read 2 / Read 1) absorbance ratio was used to compute reaction progress.
(In qHTS, concentration-response curves come from the screen itself.)
Regarding `COc1nc2c(cc1CNC(=O)C1C(C)(C)C1(C)C)C(=O)N(C1CCCC1)C2`, the Potency entry was “inactive”.
As to `COC(=O)[C@@H]1[C@@H](CO)[C@@H]2Cn3c(ccc(Br)c3=O)[C@H]1N2C(=O)c1cnccn1`, the Potency result was “inactive”.
Consider `Cc1nn(Cc2ccccc2Cl)c(Cl)c1C(=O)OC(C(=O)NC(N)=O)C(C)C` (stereo not drawn), for which the Potency entry was “inactive”.
For `Cc1noc(C(C)N2CCN(C(=O)Cc3ccccc3)CC2)n1` (stereo not drawn), the Potency result was “inactive”.
Regarding `O=C(Nc1ccccc1)[C@H]1CN2CCC1C[C@@H]2Cn1cc(CO)nn1` (stereo partly drawn), the Potency entry is “inactive”.
On the same count and under the same terms, then `O=C(NCc1ccccc1)[C@H]1CN2CCC1C[C@@H]2Cn1cc(-c2ccc(F)cc2)nn1` (stereo partly drawn), with “inactive”; and `CCOCCc1c(O)[nH]c(=S)[nH]c1=O`, with 14.1 µM (active).
Still for that read-out and setting: to `COc1cc2c(cc1Oc1cccc(N(C)C)c1)NC(=O)C21CCN(CCC(C)C)CC1` belongs “inactive”; to `COc1ccccc1-c1ccc(N2CC3CC(C2)c2cccc(=O)n2C3)nn1` (stereo not drawn), “inactive”; to `CC1CNCCN1c1ccc(Cl)cc1` (stereo not drawn), “inactive”.
On to `Cc1ccc(C(c2c(O)c3ccccc3oc2=O)c2c(O)c3ccccc3oc2=O)cc1`, for which the Potency is 12.6 µM (active).
The same measure, in the same setting: to `Cc1noc(C)c1CC(=O)N1[C@H]2CC[C@@H]1c1cnc(-c3ccccc3)nc1C2` belongs “inactive”; to `Cc1cc(C)c2[nH]c(C(=O)N3CCC(C#N)(c4ccccc4)CC3)c(C)c2c1`, “inactive”.
On the same count and under the same terms, to `Cc1nc(C)c(C(=O)N2[C@H]3CC[C@@H]2c2cnc(-c4ccccc4)nc2C3)s1` belongs “inactive”.
For the compound `COc1ccc(N2C(=O)/C(=C/c3ccco3)C(=O)NC2=S)cc1`, the Potency is 8.91 µM (active).
`COc1cccc(N2C(=O)NC(=O)/C(=C\c3ccc([N+](=O)[O-])s3)C2=O)c1`: the Potency was 44.7 µM (active).
Still for that read-out and setting: then `C=CCN(CC=C)C(=O)Nc1ccc(OCC)cc1`, with “inactive”; and `c1ccc2sc(N3CCNCC3)nc2c1`, with “inactive”; and `COC(=O)c1ccc(NC(=O)N2[C@H]3CC[C@@H]2c2cnc(-c4ccc(F)cc4)nc2C3)cc1`, with “inactive”.
Take `CN(Cc1ccccc1)C[C@H]1CN2CC[C@H]1C[C@@H]2CNC(=O)Nc1ccsc1`: the Potency result is “inactive”.
As for `O=C1CC2CCN(Cc3cccnc3)CC2CCN1` (stereo not drawn), the activity change, negative = inhibition was 6.21% [at 12.5 µM].
As to `OC(CNC1CCCCC1)c1ccccc1` (stereo not drawn), the Potency result was “inactive”.
Take `C[S+](=O)([O-])N1CCC2(CC1)CC(c1cccnc1)=NO2`: the activity change, negative = inhibition was 5.92% [at 6.33 µM].
Take `COc1ccc(/C=C\[N+](=O)[O-])c(OC)c1`: the Potency entry was “inactive”.
Take `CCC(=O)c1ccc(OCC(=O)N2CCN(CC(=O)Nc3ccc(C)cc3)CC2)cc1`: the Potency result was “inactive”.
Still for that read-out and setting: to `O=C1NC(=O)N(c2ccccc2)C(=O)/C1=C/c1ccc([N+](=O)[O-])s1` belongs 39.8 µM (active); to `COc1ccc(-c2cc3c(cc2OC)C2(CCN(C(C)=O)CC2)C(=O)N3)cc1OC`, “inactive”; to `CC(CNc1ccc([N+](=O)[O-])c2cnccc12)c1ccccc1` (stereo not drawn), “inactive”.
